TTR transcr act – TTR transcription activation, primary screen. SH-SY5Y TTR promoter Gaussia luciferase, luminescence; 100% = recombinant luciferase protein wells. activation, % at 16.7 µM. 92,000 compounds, 1.3% hits;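 active means activation above the mean of all tested compounds plus 3 SD, cut at about 9.5% in these data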;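 further: cells exposed to compounds for one day before reading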
TTR inh HuH7 – counter-screen for TTR activators: TTR transcription inhibitors in HuH7 cells; inhibition, % at 16.7 µM; 1,100 compounds, 4% hits; HuH7 TTR promoter-Gaussia luciferase reporter, luminescence; AID 1117279; shares compounds with TTR transcr act;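 active means average inhibition above the solvent-only control wells' mean plus 3 SD, cut at about 15% in these data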;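 further: inhibitors lower well luminescence so higher value means more inhibition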
TTR act confirm – confirmation of human transthyretin transcription activators. activation, % at 16.7 µM. AID 1117280. SHSY5Y TTR promoter Gaussia luciferase, luminescence; 100% = purified Lucia enzyme wells, no cells. shares compounds with TTR transcr act. 1,100 tested, under 10 active;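 active means mean activation above a set limit taken from the earlier primary screen, cut at about 11% in these data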
Large screens that a line does not name were inactive (follow-up assays come after a bar, where shown). This is one part of a sample in which hits are shown more often than they occur.

c1cc(OCCN2CC2)ccn1	TTR transcr act 10 | TTR inh HuH7 inactive | TTR act confirm inactive
COC(=O)C1=C(c2ccc(F)cc2OCc2ccccc2)C[C@@H]2CC[C@H]1N2C(=O)NCc1ccco1	TTR transcr act 15 | TTR inh HuH7 inactive | TTR act confirm inactive
O=C1CC(=O)N(c2ccc(Cl)cc2)C(=O)N1	none
COC(=O)[C@@]1(O)c2c(oc3cccc(O)c3c2=O)C=C[C@H]1O	none
CCOC(=O)[C@]12Cc3cc(OC)ccc3[C@H]1N(C1CCCCC1)C(=O)c1ccccc12	none
COc1ccc2c3c1OC1C(=O)CC[C@@]4(O)[C@@H](C2)N(C)CC[C@]314 (some centres not stated)	none
CCn1c(C)c(C(=O)O)c2cc(OC)ccc21	none
OC1(c2ccc(F)cc2)CC2CCC(C1)N2Cc1nnnn1C1CCCCC1 (configuration not stated)	TTR transcr act 23 | TTR inh HuH7 inactive | TTR act confirm inactive
COC(=O)[C@@H]1N=C(c2ccc(OC)cc2)O[C@]12C(=O)N(C)c1cccc(Cl)c12	none
O=C(Nc1ccc(F)cc1)N1Cc2ccccc2-n2nncc2C1	none
CC1C2Cc3ccc(O)cc3C1(C)CCN2CC1CC1 (configuration not stated)	none
COC(=O)C1=C(c2ccc(OC(F)(F)F)cc2)C[C@@H]2CC[C@H]1N2C(=O)NC1CC1	TTR transcr act 10 | TTR inh HuH7 inactive | TTR act confirm inactive
C[C@H](NC(=O)OCc1ccccc1)[P+](=O)O	none
COC(=O)C1=C(c2cc3ccccc3s2)C[C@@H]2CC[C@H]1N2C(=O)NC1CC1	none
c1cnc(OCCN2CC2)cn1	none
O=c1[nH]c2ccccc2n1C1CCN(C(CCc2ccccc2)c2nnnn2C2CCCC2)CC1 (configuration not stated)	none
COC(=O)C1C(c2ccc(I)cc2)CC2CCC1N2C (configuration not stated)	none
COC(=O)C1=C(c2ccc3ccccc3c2)C[C@@H]2CC[C@H]1N2C	none
COc1cc(CCN)c(OC)cc1C	none
O=C(CCc1ccccc1)N1Cc2cc(N3CCCCC3)ccc2-n2nncc2C1	none
Cc1cccc(N=Cc2c(O)n(-c3ccccc3C)c(=O)[nH]c2=O)c1	TTR transcr act 13 | TTR inh HuH7 inactive | TTR act confirm inactive
CCOC(=O)c1cc2cc(OC)ccc2n1C1CCN(Cc2ccccc2)CC1	none
CC1CCCN(C(=O)CN2C3CCC2CC(O)(c2ccc(F)cc2)C3)C1 (configuration not stated)	none
COC(=O)C1=C(c2ccc(OC(F)(F)F)cc2)C[C@@H]2CC[C@H]1N2C(=O)NCCO	none
CC(C(=O)c1c[nH]c2ccccc12)N1CCOCC1 (configuration not stated)	none
C=CCN1CC[C@]23c4c5ccc(O)c4OC2C(=O)CC[C@@]3(O)[C@H]1C5 (some centres not stated)	none
O=C(C(=O)N1CCC2(CC1)OCCO2)c1c[nH]c2ccccc12	TTR transcr act 11 | TTR inh HuH7 inactive | TTR act confirm inactive
Oc1ccc2c3c1O[C@H]1c4[nH]c5c(c4CC4(O)C(C2)N(CC2CC2)CCC314)CC1(O)[C@H]2Cc3ccc(O)c4c3[C@@]1(CCN2CC1CC1)C5O4 (some centres not stated)	none
COC(=O)C1=C(c2ccc(OC(F)(F)F)cc2)C[C@@H]2CC[C@H]1N2C(=O)NCC1CC1	none
CN1C2CCC1CC(=NO)C2	TTR transcr act 27 | TTR inh HuH7 inactive | TTR act confirm inactive
S=P(c1ccccc1)(c1ccccc1)c1c[n+](Cc2ccccc2)c2ccccn12	none
Cc1cc(O)c2c(c1)C(=O)[C@@]13C(=C2O)C(=O)[C@H]2C(O)[C@@H]1[C@H]1C(O)[C@@H]3C(=O)C3=C(O)c4c(O)cc(C)cc4C(=O)[C@@]312 (some centres not stated)	none
COc1ccc(C(=O)C2CCCN(CC3CCCCC3)C2)cc1OC (configuration not stated)	none
COC(=O)C1=C(c2cc3ccccc3s2)C[C@@H]2CC[C@H]1N2C	TTR transcr act 14
COC(=O)C1=C(c2ccc(F)cc2OCc2ccccc2)C[C@@H]2CC[C@H]1N2C(=O)NCc1ccccc1	none
COc1ccc2nc3c(C)n(C)ccc-3c2c1	none
COc1ccc2c(c1O)C13CCN(C)C(C2)C1CCC(=O)C3 (configuration not stated)	TTR transcr act 24 | TTR inh HuH7 inactive | TTR act confirm inactive
Cc1ccc(S(=O)(=O)N2Cc3cc(N4CCOCC4)ccc3-n3nncc3C2)cc1	none
Cc1cccc(-n2c(O)c(/C=C/C=Nc3ccccc3)c(=O)[nH]c2=O)c1	none
CSCCC(c1nnnn1-c1ccc2c(c1)OCCO2)N1CCC(n2c(=O)[nH]c3ccccc32)CC1 (configuration not stated)	none
O=C(c1ccccc1)N1CCC2(CC1)OCCO2	none
COc1ccc(-n2c(C)cc(C(=O)C[N+]34CCN(CC3)CC4)c2C)cc1	TTR transcr act 9.9 | TTR inh HuH7 inactive | TTR act confirm inactive
C=CC1C[N+]2(C)CCC1CC2C(O)c1ccnc2ccccc12 (configuration not stated)	none
CCc1ccccc1N1C(=O)CC(=O)NC1=O	TTR transcr act 9.8 | TTR inh HuH7 inactive | TTR act confirm inactive
CC/C(=N\Nc1ccccc1)c1c(O)n(-c2ccc(OC)cc2)c(=O)[nH]c1=O	none
C[C@H]1[C@@H](c2ccccc2)O[C@@H](c2ccccc2Br)N1C	TTR transcr act 11 | TTR inh HuH7 inactive | TTR act confirm inactive
COC(=O)C1C(c2ccc(Cl)cc2)CC2CCC1N2C (configuration not stated)	none
Cc1cccn2c(NCC3CCCO3)c(C(C)C)nc12 (configuration not stated)	TTR transcr act 27 | TTR inh HuH7 inactive | TTR act confirm inactive
ClCCN(CCCl)c1ccc(-n2cnc3c(Cl)ncnc32)cc1	none
CCOC(=O)[C@]12Cc3cc(Cl)ccc3[C@H]1N(C(C)C)C(=O)c1ccccc12	none
O=C1NC(=O)C(C2CCCCCC2)C(=O)N1	none
COC(=O)C1=C(C(=O)OC)C2OC1c1cc3ccccc3cc12	none
COC(=O)C1=C(c2ccc(F)cc2OCc2ccccc2)C[C@@H]2CC[C@H]1N2C(=O)NCC1CC1	none
Cc1ccccc1-n1c(O)c(/C=N/c2nccs2)c(=O)[nH]c1=O	none
COc1ccc(C(c2nnnn2-c2c(C)cccc2C)N2CCC3(CC2)C(=O)NCN3c2ccccc2)cc1 (configuration not stated)	none
O=C(NC1CN2CCC1CC2)c1ccc(Cl)cc1 (configuration not stated)	none
CC(C)(C)Cc1nnc(NC(=O)COc2ccc(Cl)cc2Cl)o1	none
C=CCNC(=S)N1Cc2cc(Br)ccc2-n2nncc2C1	none
O=C(Cc1ccccc1)OCCN1CCOCC1	none
CCC(=NCc1cccnc1)c1c(O)n(-c2ccccc2)c(=O)[nH]c1=O	none
C=CC12CN(C)C3C4COC(CC41)C1(C(=O)Nc4ccccc41)C32 (configuration not stated)	none
C=CCCC(NC(=O)OCc1ccccc1)P(=O)(Oc1ccccc1)Oc1ccccc1 (configuration not stated)	none
COc1ccc2c3c1OC1[C@H](O)CCC4[C@@H](C2)N(C)CC[C@]314 (some centres not stated)	none
OCCN1C2CCC1CC(O)(c1ccc(F)cc1)C2 (configuration not stated)	none

Assay outcomes from PubChem BioAssay.
